{"source": "PubChem BioAssay (Tox21)", "note": "Inconclusive results are not listed. A call without a number means that no potency is given here. Active and inactive are the calls of the source. The call rests on the fitted dose curve; in most records, active means well fitted inhibition curve with a large enough effect in the repeat runs; inconclusive means weak or mixed curves; inactive means no such curve, though single readings can be large or run the other way. Potency means the concentration at half of the fitted maximal effect.", "data": [{"target": "Cytochrome P450 3A4 (Homo sapiens) (UniProt P08684)", "sequence (P08684 whole entry, looked up)": "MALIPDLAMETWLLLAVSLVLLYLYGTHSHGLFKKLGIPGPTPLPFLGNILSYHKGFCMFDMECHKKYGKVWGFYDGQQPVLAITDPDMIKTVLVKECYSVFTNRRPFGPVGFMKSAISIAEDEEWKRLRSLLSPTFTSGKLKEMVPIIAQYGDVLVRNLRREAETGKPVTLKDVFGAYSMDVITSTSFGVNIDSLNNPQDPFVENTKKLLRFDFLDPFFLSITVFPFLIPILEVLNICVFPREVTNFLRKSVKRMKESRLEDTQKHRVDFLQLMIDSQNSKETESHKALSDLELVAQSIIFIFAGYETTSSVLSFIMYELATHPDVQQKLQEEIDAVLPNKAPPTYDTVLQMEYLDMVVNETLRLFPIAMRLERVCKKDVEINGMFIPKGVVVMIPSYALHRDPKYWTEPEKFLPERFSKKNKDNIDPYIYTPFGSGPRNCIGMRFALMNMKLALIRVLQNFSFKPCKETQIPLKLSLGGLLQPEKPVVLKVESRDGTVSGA", "assay": "Cytochrome P450 Family 3 Subfamily A Member 4 (CYP3A4) small molecule antagonists: luciferase reporter qHTS assay (AID 1671201); further: nearly all actives have a fitted effect of over 50% in size", "settings": "P450-Glo CYP3A4 enzyme, luciferin luminescence, 1 h; series mostly up to 115 µM", "method_in_brief": "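Room-temperature assay throughout: 10 min compound–enzyme/substrate preincubation, 1 h reaction after NADPH regeneration solution, 20 min detection. Luciferin formed from proluciferin substrate is quantified by luminescence.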", "values": [{"smiles": "CC/C=C\\C/C=C\\C/C=C\\CCCCCCCC(=O)OCC", "Potency": "72.7 µM (active)"}, {"smiles": "CCOc1ncc(F)c(=O)[nH]1", "Potency": "inactive"}, {"smiles": "NC(=O)c1ccccc1[N+](=O)[O-]", "Potency": "inactive"}, {"smiles": "CC(C)CC(O)CC(C)C", "Potency": "inactive"}, {"smiles": "CC(=O)OC(C)C[N+](C)(C)C", "note": "(stereo not given)", "Potency": "inactive"}]}]}
